# PubChem BioAssay (NCATS)
# Inconclusive results are not listed. Active and inactive are the calls of the source. Calls follow the shape of the dose curve; as a rule, active = well fitted inhibition curve with a large enough effect; inconclusive = small, poorly fitted or top-dose-only effect; inactive = no such curve, though single readings can be large or run the other way.
# Molecular target: Cytochrome P450 3A4 (Homo sapiens) (UniProt P08684)
# Assay: qHTS Assay for Inhibitors and Substrates of Cytochrome P450 3A4 (AID 884); also: nearly all actives have a fitted effect of over 50% in size
# Conditions: recombinant CYP3A4, Luciferin-PPXE luminescence; series mostly up to 57.1 µM; activity change, negative = inhibition: at the top concentration
# Protocol: NIH Molecular Libraries Screening Centers Network [MLSCN]
# NIH Chemical Genomics Center [NCGC]
# The P450 gene superfamily is involved in the metabolism and clearance of xenobiotics. This assay used human CYP3A4 to measure the dealkylation of luciferin-6' phenylpiperazinylyl (Luciferin-PPXE; […]) to luciferin. The luciferin is then measured by luminescence after the addition of a luciferase detection reagent. Luciferin-PPXE concentration in the assay was equal to its KM for CYP3A4. Inhibitors and some substrates limit the production of luciferin, and decrease measured luminescence.
# NCGC Assay Protocol Summary:
# Two uL of enzyme and substrate mix (final concentrations: 20nM CYP3A4, 25uM Luciferin-PPXE, 200mM KPO4) were dispensed into a white, solid bottom 1536-well microtiter plate. 23nL of compound was transferred by a pin tool. The plate was incubated at RT for 10 min. Two uL of an NADPH regeneration solution (Promega supplied reagent) was dispensed and the reaction was allowed to continue for 60 min at RT. Then the reaction was stopped by reconstituted luciferin detection buffer. After another 20 min of incubation the plate was read on the ViewLux (Perkin Elmer) at 60 sec exposure and 2x2 binning. This protocol was carried out with Promega-Glo reagents and further information can be found at http://www.promega.com/tbs/tb325/tb325.pdf. Data were normalized to the to AC100 inhibition (57 uM ketoconazole).
# Keywords: P450, CYP3A4, Luciferase, MLSMR, MLSCN, NIH Roadmap, qHTS, NCGC
# % is scaled to controls: 0 for no effect and ±100 for the full control effect; potency is read from the fitted curve at half-maximal effect.
# Sequence of Cytochrome P450 3A4 (Homo sapiens) (P08684 whole entry, looked up): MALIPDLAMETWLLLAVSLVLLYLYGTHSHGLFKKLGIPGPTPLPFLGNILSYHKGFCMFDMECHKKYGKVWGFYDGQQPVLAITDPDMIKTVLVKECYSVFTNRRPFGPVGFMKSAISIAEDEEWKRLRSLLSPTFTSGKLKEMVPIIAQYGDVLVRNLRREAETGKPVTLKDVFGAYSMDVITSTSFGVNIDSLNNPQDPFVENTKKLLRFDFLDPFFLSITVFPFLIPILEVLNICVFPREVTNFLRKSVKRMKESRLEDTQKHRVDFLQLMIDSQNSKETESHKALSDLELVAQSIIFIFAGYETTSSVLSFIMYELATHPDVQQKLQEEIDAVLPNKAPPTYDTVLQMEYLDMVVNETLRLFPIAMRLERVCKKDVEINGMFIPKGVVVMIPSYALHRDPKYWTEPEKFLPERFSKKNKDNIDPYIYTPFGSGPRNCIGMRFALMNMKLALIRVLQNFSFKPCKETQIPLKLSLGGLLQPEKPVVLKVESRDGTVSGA
SMILES,"activity change, negative = inhibition",Potency
CC1(N)CCC(C(C)(C)N)CC1 (stereo not given),-6.5% (inactive),
O=C(O)c1ccccc1C(=O)O,-12.3% (inactive),
COCCOC(=O)c1ccccc1C(=O)OCCOC,-28.5% (inactive),
c1ccc2n[nH]nc2c1,-14.8% (inactive),
CC(=O)CCc1ccccc1,-31.6% (inactive),
CCOCCO,1.6% (inactive),
CCCCCCCCC/C=C/CC1CC(=O)OC1=O (stereo not given),-14.6% (inactive),
CCOC(=O)C(C)C(C)=O (stereo not given),5.08% (inactive),
Cc1ccc(C)c([N+](=O)[O-])c1,-3.72% (inactive),
OC/C(Br)=C(\Br)CO,0.225% (inactive),
Nc1nc(-c2ccccc2)cs1,,20 µM (active)
C1CCOC1,-10.5% (inactive),
O=C(O)c1cc(Cl)cc(Cl)c1,10.4% (inactive),
O=C(Cl)c1c(Cl)cccc1Cl,-12.5% (inactive),
Clc1cc(Cl)cc(Cl)c1,-1.14% (inactive),
O=C1CCCCC1,-5.36% (inactive),
CCOc1ccc(NC(C)=O)cc1N,-15.7% (inactive),
O=P(O)(OCc1ccccc1)OCc1ccccc1,7.23% (inactive),
CC(=O)C1(C)CC2=C(CCCC2(C)C)CC1C (stereo not given),-12.2% (inactive),
Cc1c(C(=O)O)cccc1[N+](=O)[O-],-5.79% (inactive),

SMILES,"activity change, negative = inhibition",Potency
Cc1cccc(C)c1[N+](=O)[O-],-4.71% (inactive),
O=[N+]([O-])c1ccc(Cl)cc1Cl,-11.5% (inactive),
Cc1ccc(CO)cc1,-10.9% (inactive),
Cc1cccc2cccnc12,-11% (inactive),
CCCCCCCCN,-12% (inactive),
CCC(C)(C)OC,7.04% (inactive),
CCCCC/C=C/C=C/C=O,-12% (inactive),
CC/C(C)=N/O,-6.45% (inactive),
CC#N,3.56% (inactive),
Cc1cccc(C(=O)O)c1,-18.3% (inactive),
CCC1CO1 (stereo not given),-1.52% (inactive),
CC(C)C(C)C,-1.68% (inactive),
CCC(O)C(C)(C)C (stereo not given),-3.6% (inactive),
COC(=O)CC#N,-3.54% (inactive),
Nc1ccccc1S(=O)(=O)O,1.08% (inactive),
O=[N+]([O-])c1ccc(CCO)cc1,-23.3% (inactive),
CCCCCCCCCCCCOCC1CO1 (stereo not given),-3.61% (inactive),
C=Cc1ccccn1,-4% (inactive),
Cc1ccc2c(c1[N+](=O)[O-])C(=O)c1ccccc1C2=O,,12.6 µM (active)
Cc1ccccc1C(N)=O,-1.94% (inactive),
